Measured values: PubChem BioAssay (Tox21)
The source made the active and inactive calls. The call rests on the fitted dose curve.

Test: qHTS assay to identify small molecule agonists of the estrogen related receptor (ERR) signaling pathway from Tox21 library (AID 1224849); further: nearly all actives have a fitted effect of over 15% in size
Conditions: ERR reporter cell line, ONE-Glo luciferase, 18 h; at 92.4 µM (top of the series) unless noted
Excerpt: National Center for Advancing Translational Sciences [NCATS]
NIH Chemical Genomics Center [NCGC]
U.S. Environmental Protection Agency [EPA]
National Institutes of Environmental Health Sciences [NIEHS]
National Toxicology Program [NTP]
Estrogen related receptors (ERRs), the first orphan nuclear receptors discovered, play an important role in the control of cellular energy metabolism. ERRs are required for high-energy production in response to the environmental challenges. ERR-alpha was also identified as an adverse marker for breast cancer progression; ERR-alpha-positive tumors have a poor prognosis. To screen and to identify environmental compounds that perturb the ERR signaling pathways could provide valuable information for potential therapeutic or preventive measures in the treatment of metabolic disease. For identifying ERR agonists, ERR cell line (provided by NTP) has been used to screen Tox21 10K library.
The ERR cells were dispensed at 2,000 cells/5 ul/well in 1536-well white plates using a Multidrop dispenser. After the assay plates were incubated at a 37 C/5% CO2 incubator for 6 hours, 23 nL of compounds dissolved in DMSO, positive and negative controls or DMSO only was transferred to the assay plate by a pin tool. The plates were incubated at 37 C for 18 hours. 4 ul/well of One-Glo reagent was added into the assay plates using a Flying Reagent Dispenser. After 30-minute incubation at room temperature, the luminescence intensity in the plates was measured using a ViewLux plate reader.
On the % scale 0 is the no-effect control and ±100 the full control effect.

| Structure (SMILES) | activity change, positive = activation |
| --- | --- |
| ONc1ccccc1 | 20.7% (active) |
| CCCC(=O)OCCC(C)CCC=C(C)C (configuration not stated) | -4.9% (inactive) |
| Cn1nnc2c(C(N)=O)ncn2c1=O | -0.988% [at 42.5 µM] (inactive) |
| CC1c2ccccc2CN1NC(=O)c1ccc(Cl)c(S(N)(=O)=O)c1 (configuration not stated) | 3.24% [at 42.5 µM] (inactive) |
| CC(C)C[C@@H]1[C@H](c2ccccc2)OC(=O)N1CCCN1CCCCCC1 | 0.937% [at 42.5 µM] (inactive) |
| CN(C)CCCO[C@@H]1[C@H]2OC(C)(C)O[C@H]2O[C@@H]1C(O)CO (some centres not stated) | 6.19% [at 42.5 µM] (inactive) |
| CCC(=O)CC | 4.37% (inactive) |
| CC1CCc2c(N3CCC(O)CC3)c(F)cc3c(=O)c(C(=O)O)cn1c23 (configuration not stated) | -17.9% [at 42.5 µM] (inactive) |
| CCCCCCCCCCCCCBr | 3.01% (inactive) |
| C/C=C(\C)C(=O)OCCc1ccccc1 | 9.96% (inactive) |
| CC(C)(C)NC[C@H](O)COc1cccc2c1CCCC2=O | 4.14% [at 42.5 µM] (inactive) |
| CC/C=C\CCOC(=O)c1ccccc1O | 2.25% (inactive) |
| c1ccc2cnccc2c1 | 7.4% (inactive) |
| c1ccc(-c2nn[nH]n2)cc1 | 8.29% (inactive) |
| OC[C@@H](O)C(O)[C@@H](O)CO (some centres not stated) | 9.91% (inactive) |
| Nc1nc(-c2ccccc2)c(Br)c(=O)[nH]1 | -6.57% [at 42.5 µM] (inactive) |
| CCC(C(=O)OCCN1CCOC(c2ccccc2)C1C)c1ccccc1 (configuration not stated) | -23.3% [at 42.5 µM] (inactive) |
| Fc1ccccc1 | 8.1% (inactive) |
| COc1nc(N)nc2nc[nH]c12 | 0.367% (inactive) |
| CC(C)(CO)C(O)C(=O)NCCCO (configuration not stated) | 0.356% (inactive) |
| O=C(CCCCC(=O)Nc1c(I)cc(I)c(C(=O)O)c1I)Nc1c(I)cc(I)c(C(=O)O)c1I | -37% [at 42.5 µM] (inactive) |
| c1ccc2c(CC3=NCCN3)cccc2c1 | 4.17% [at 42.5 µM] (inactive) |
| CC1=C(C(=O)O)N2C(=O)[C@@H](NC(=O)[C@H](N)c3ccccc3)[C@H]2SC1 | 5.12% [at 42.5 µM] (inactive) |
| O=C(O)CCCCCC(=O)O | 1.8% (inactive) |
| O=Cc1ccccc1Cl | 4.09% (inactive) |
| COc1cc2c(cc1OC)C(=O)C(CC1CCN(Cc3ccccc3)CC1)C2 (configuration not stated) | 2.42% [at 42.5 µM] (inactive) |
| CCC(=O)c1c(O)cc(O)cc1O | -13.5% [at 42.5 µM] (inactive) |
